This is an account of results in PubChem BioAssay (NCATS).

Inconclusive results are not listed. For part of these data: Potency and affinity values are given separately. Active and inactive are the calls of the source.

For test [1] the following is noted: Ebola virus entry assay, blue channel (ratio component).
The conditions of test [2]: Ebola virus entry cell assay, ratio channel.
The conditions of test [3]: Ebola virus entry reporter assay, green channel fluorescence. For orientation: Reporter assays use an easily measured gene product as a stand-in for the process of interest.
Test [4] is described as follows: Immunotoxin (HA22) sensitization/mitigation study. Vehicle arm (PBS) (AID 1159510). Note: potency is the fitted concentration of half-maximal effect. As to conditions: cancer cells viability with PBS vehicle (HA22 study); series mostly up to 46.1 µM.
The nature of test [5]: Immunotoxin (SS1P) sensitization/mitigation study. Vehicle arm (DMEM) (AID 1159513). The settings on record: cell viability with vehicle (DMEM); series mostly up to 46.1 µM.
The nature of test [6]: High-throughput drug toxicity screening in the BPDCN cell line Gen2.2 (AID 1224824).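 Note: cells exposed to compounds for 48 h before reading.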 The settings on record: Gen2.2 BPDCN cells; at 45.8 µM (top of the series) unless noted. The gist of the method: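 Gen2.2 cells, 500 per well in phenol red-free RPMI with 10% FBS, exposed to compounds 48 h at 37 C, 5% CO2; viability by CellTiter-Glo luminescence. Percent activity scaled to DMSO (100%) and 9.2 uM bortezomib final (0%).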

Test [7] can be described thus: High-throughput drug toxicity screening in the BPDCN cell line Cal-1 (AID 1224825). As to conditions: Cal-1 BPDCN cell viability, qHTS; at 45.8 µM (top of the series) unless noted. The essentials:
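Percent activity derived from CellTiter-Glo luminescence, scaling DMSO to 100% and 9.2 uM final bortezomib to 0%. BPDCN Cal-1 cells (500/well, RPMI plus 10% FBS) incubated with compounds 48 hours at 37C before reading.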
On the technique in general: Quantitative high-throughput screening tests each substance at several concentrations.

Test [8] is described as follows: qHTS assay for measurement of the activity of small molecule inhibitors on Zika virus induced Caspase-3 activity in human iPSC derived neural progenitor cells (hNPCs) (AID 1224857; active = well fitted inhibition curve with a large enough effect; note: % of control where 0% means no effect; nearly all actives have a fitted effect of over 65% in size). As to conditions: hNPCs ZIKV-induced caspase-3/7, Caspase-Glo luminescence, 6 h; series mostly up to 45.7 µM. The essentials: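 In medium with heparin 2 ug/ml and cyclopamine 2 uM, hNPCs (350 cells/well) received compound for one hour and then Zika virus at 2 FFU/cell; caspase activity was measured by Caspase-Glo 3/7 luminescence 6 h post-infection.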

A short description of test [9]: qHTS assay for measurement of the activity of small molecule inhibitors on Zika virus induced Caspase-3 activity in human astrocytoma cells (AID 1224859; active = well fitted inhibition curve with a large enough effect;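 note: plate controls were ZIKV-infected untreated cells for no effect and uninfected cells for full effect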). As to conditions: SNB-19 ZIKV-induced caspase-3/7, luminescence, 6 h; series mostly up to 45.7 µM. The essentials: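 A cell-based luminescent caspase-3/7 assay used SNB-19 cells infected with ZIKV (2 FFU/cell) for 6 h following 1 h compound pretreatment.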

The nature of test [10]: qHTS Screen of the MIPE 4.0 Collection Against Ewings Sarcoma (RDES) (AID 1259252; active = well fitted inhibition curve with a large enough effect;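 note: 100% = DMSO-treated cells and 0% = medium-only wells without cells; nearly all actives have a fitted effect of over 35% in size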). The settings on record: RD-ES Ewing sarcoma viability, CellTiter-Glo, 48 h; series mostly up to 45.8 µM. An excerpt: There is a large unmet medical need for treatments for Ewing sarcoma, a pediatric sarcoma. We sought to identify compounds that inhibited Ewing sarcoma cells in vitro with the goal to then test promising drugs in two drug combinations in vitro to look for synergistic drug combinations. Promising combinations would then proceed to additional validation, including in vivo testing.
Using the NCATS developed oncology compound library called the Mechanism of Interrogation Plate (MIPE), four Ewing sarcoma cell lines were evaluated (TC32, TC71, RDES, EW8). Compounds, in a 12-point titration series, were incubated with cells for 48 hours and the read out was cell viability (CellTiter-Glo from Promega). These initial experiments were used to select appropriate concentrations of each single agent for subsequent two-drug matrix combinations such that the concentrations in the matrices would span both activity and non-activity.
Cells, in the log phase of growth, were seeded in 5 uL of RPMI plus 5% FBS, […] L-glutamine, 100 U/ml penicillin and 100 ug/ml streptomycin into 1536-well solid-bottom white tissue culture treated Greiner Bio One Plates (789173-F) using a MultiDrop Combi (Thermofisher Scientific) dispenser and a small sterile cassette. One column was media alone to be used as a :"no cells" control. The plates were then covered with sterilized stainless steel gasketed lids from Kalypsys. After allowing cells to attach for 4 hours, 23 nL of test compound or control (negative control DMSO and positive control 9.2 uM Bortezomib-final) were added from a 1536-well polypropylene compound source plate to each well using a 1536 head pin tool from Kalypsys. Cells were then incubated for 48 hours at 37C, 95% relative humidity and 5% CO2. After 48 hours, plates were removed from the incubator and 3 uL of CellTiter-Glo (Promega) was added using an Aurora Flying Reagent Dispenser Bioraptor. Plates were incubated at room temperature for 10 minutes prior to reading the luminescence on the Viewlux (PerkinElmer). The relative luciferase units are used to calculate the percent activity using the activity of DMSO in the cells and no cells columns for normalization of no inhibition and full inhibition respectively.

As for `NC(=O)CC[C@@H]1NC(=O)[C@H](Cc2ccccc2)NC(=O)[C@H](Cc2ccc(O)cc2)NC(=O)CCSSC[C@@H](C(=O)N2CCC[C@H]2C(=O)N[C@@H](CCCN=C(N)N)C(=O)NCC(N)=O)NC(=O)[C@H](CC(N)=O)NC1=O`, the outcome in test [1] and in test [2] was inactive.
For the compound `OCCOCCN1CCN(C2=Nc3ccccc3Sc3ccccc32)CC1`, the outcome in test [1], in test [3] and in test [2] was inactive.
Consider `O=P1(N(CCCl)CCCl)NCCCO1` (centres undefined), for which the outcome in test [1], in test [3], in test [2], in test [8] and in test [9] was inactive. Further, the Potency entry in test [4] and in test [5] was “inactive” throughout. Also, the cell viability, % of control (lower = more cytotoxic) in test [6] turned out to be 17%. Also, the viability (% of control) in test [7] was 104%.
Regarding `CC(CCc1ccc(O)cc1)NCCc1ccc(O)c(O)c1` (centres undefined), the result in test [1], in [3] and in test [2] was inactive.
Regarding `CC(NC(C)(C)C)C(=O)c1cccc(Cl)c1` (centres undefined), the result in test [1], in test [3], in test [2], in [8] and in [9] was inactive. The cell viability, % of control (lower = more cytotoxic) in test [6] stood at 145%. Moreover, the viability (% of control) in test [7] was 97.9%. Further, in test [10], the Potency entry was “inactive”.
For the compound `NC(=O)COCCN1CCN(C(c2ccccc2)c2ccc(Cl)cc2)CC1` (centres undefined), the outcome in [1], in [3] and in test [2] was inactive.
As to `Nc1nc2ccc(OC(F)(F)F)cc2s1`, the outcome in test [1], in [3] and in test [2] was inactive. Moreover, the Potency in test [4] is 23.5 µM (active).
Regarding `Nc1ccc(C(=O)O)c(O)c1`, the result in test [1], in test [3] and in test [2] was inactive.
With `CN/C(=C\[N+](=O)[O-])NCCSCc1csc(CN(C)C)n1`, the result in test [1] and in test [2] was inactive.
As to `CCN(CC)C(=O)/C(C#N)=C/c1cc(O)c(O)c([N+](=O)[O-])c1`, the result in [1], in test [3] and in test [2] was inactive.
As for `NC(N)=NC(=O)Cc1c(Cl)cccc1Cl`, the outcome in test [1], in test [3] and in test [2] was inactive.
For the compound `CC(C)N(CCC(C(N)=O)(c1ccccc1)c1ccccn1)C(C)C` (centres undefined), the outcome in [1], in test [3], in [2], in test [8] and in test [9] was inactive.
`C[C@]12CCC(=O)C=C1CC[C@H]1[C@@H]3CC[C@](O)(C(=O)CO)[C@@]3(C)C[C@H](O)[C@@]12F`: the outcome in test [1], in test [3] and in [2] was inactive.
`CC(C)[C@H](N)C(=O)OCCOCn1cnc2c(=O)[nH]c(N)nc21`: the result in test [1], in [3] and in test [2] was inactive.
Regarding `CN(C)CCOc1ccc(/C(=C(/CCCl)c2ccccc2)c2ccccc2)cc1`, the result in test [1] was inactive. Besides, the AC50 in [2] was 3.55 µM (active).
Take `NS(=O)(=O)c1cc2c(cc1C(F)(F)F)NC(Cc1ccccc1)NS2(=O)=O` (centres undefined): the outcome in test [1] and in test [2] was inactive.
Regarding `CCC1(c2ccc(N)cc2)CCC(=O)NC1=O` (centres undefined), the result in test [1], in test [8] and in [9] was inactive. The cell viability, % of control (lower = more cytotoxic) in test [6] was found to be 153%. Also, the viability (% of control) in test [7] amounted to 111%. For the same compound, the Potency entry in [10] is “inactive”.
As to `CN1C(=O)CCS(=O)(=O)C1c1ccc(Cl)cc1` (centres undefined), the result in [1], in test [8] and in [9] was inactive. Also, in [6], the cell viability, % of control (lower = more cytotoxic) is 143%. Moreover, the viability (% of control) in test [7] is 112%.

Usually AC50 stands for the concentration at which the activity in the assay is half-maximal.
